# Data reported in PubChem BioAssay AID612 (The Scripps Research Institute Molecular Screening Center, 2007).
# About 420 (0.68%) of roughly 62,000 compounds were called active. The entries come from a sample that favours actives as a whole. Values without a mark were called inactive.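 How the source made its calls: active means inhibition above the mean of all tested compounds plus 3 SD (cut at about 43% in these data); inactive means the rest.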
# Molecular target: 5-hydroxytryptamine receptor 1A (Homo sapiens) (UniProt P08908)
# Sequence (P08908 whole entry, looked up): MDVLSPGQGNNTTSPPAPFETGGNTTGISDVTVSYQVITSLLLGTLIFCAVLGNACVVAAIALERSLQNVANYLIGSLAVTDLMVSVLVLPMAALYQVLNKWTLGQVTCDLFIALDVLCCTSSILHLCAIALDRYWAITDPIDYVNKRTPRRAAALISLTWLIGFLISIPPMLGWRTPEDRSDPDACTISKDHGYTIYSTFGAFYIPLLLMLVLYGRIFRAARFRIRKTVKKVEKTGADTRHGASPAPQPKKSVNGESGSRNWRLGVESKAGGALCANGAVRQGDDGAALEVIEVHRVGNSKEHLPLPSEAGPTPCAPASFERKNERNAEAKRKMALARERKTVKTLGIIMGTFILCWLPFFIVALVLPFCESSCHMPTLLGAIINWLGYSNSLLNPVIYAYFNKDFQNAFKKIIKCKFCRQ
# Test: blockade of serotonin HTR1A receptor – cell-based, CHO, Ga15 NFAT-bla reporter, primary screen (AID 612);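 further: receptor stimulated by 5-CT agonist at 100 nM near EC80; beta-lactamase reporter measured by ratiometric fluorescence of a cleavable substrate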
# Settings: CHO 5-HT1a Ga15 NFAT-bla reporter, antagonist mode; at 10 µM; active compounds read high
row,Compound,inhibition
1,CCOC(=O)N1CCN(C(=O)C2CCCN(c3ncnc4c3sc3cccc(F)c34)C2)CC1 (configuration not stated),7.8%
2,CC(=O)C1C(c2cccc(Oc3ccccc3)c2)NC(=O)NC1(O)C(F)(F)F (configuration not stated),-16.2%
3,CCOC(=O)N1CCC(Nc2c(NCCN3CCN(c4cccc(Cl)c4)CC3)c(=O)c2=O)CC1,1.9%
4,Cn1c(C(=O)NCCc2ccsc2)cc2c(=O)n(C)c3ccccc3c21,-3.6%
5,COc1cccc(NC(=O)Nc2nnc(N3CCCCC3C)s2)c1 (configuration not stated),35.8%
6,Cn1c(C(=O)NCCCN2CCN(c3cccc(Cl)c3)CC2)cc2c(=O)n(C)c3ccccc3c21,47.4% (active)
7,O=C(Nc1ccc(-c2nnc(-c3ccccc3)o2)cc1)c1ccc(Br)o1,-16.4%
8,O=C(CSCc1cccs1)N1CCCC1,-5.9%
9,CCn1c2c(c3ccc(OC)cc31)CCCC2=O,-8.1%
10,Cc1c(C(=O)NCCN2CCOCC2)sc2nc(-c3ccc(F)cc3)cn12,-8%
11,COc1ccc(OC)c(C(=O)CSc2nnc(-c3cccs3)o2)c1,-4.9%
12,C=CCn1c(SCn2nnc3ccccc3c2=O)nnc1-c1ccc(Cl)cc1,-2.8%
13,COC(=O)c1ccc(/C=N\n2c(C)nnc2C)cc1,0.3%
14,CN1C(=O)CC(N2CCN(c3ccccn3)CC2)C1=O (configuration not stated),-2.2%
15,CC(C)COC(=O)c1ccc(NC(=O)C2C3C=CC(C3)C2C(=O)O)cc1 (configuration not stated),4.8%
16,S=C1SCN(CCN2CCOCC2)CN1Cc1ccccc1,-2.1%
17,O=C(CSc1nnc(-c2cnccn2)n1Cc1ccco1)c1ccc(Cl)c(Cl)c1,9.1%
18,Cc1nc(C)c2c(c1C(F)(F)F)-c1ccccc1C2(F)F,-9.3%
19,Cc1ccc(C)c(NC(=O)C2CC(=O)N(C(C)C)C2)c1 (configuration not stated),-1.5%
20,O=S(=O)(Nc1ccccc1N1CCOCC1)c1ccc(Cl)s1,4.3%
21,CCC(C)NC(=O)N[C@@H](CCSC)C(=O)O (some centres not stated),-11.6%

row,Compound,inhibition
1,c1csc(-c2nc(-c3ccncc3)no2)c1,-12.8%
2,CCOC(=O)CN1CC23C=CC(O2)C(C(=O)Nc2ccc(F)cc2)C3C1=O (configuration not stated),-5.1%
3,CCn1c(CSc2nncn2-c2ccc(OC)cc2)nc2cc(S(=O)(=O)N(C)C)ccc21,0.4%
4,COc1ccc(OC)c(C(c2nnnn2C(C)(C)C)N2CCc3ccccc3C2)c1 (configuration not stated),48.2% (active)
5,O=C(CN1CCOCC1)Nc1c2c(nc3c1CCC3)CCC2,2.1%
6,Cc1ccc2nc(NC(=O)C3CCN(S(=O)(=O)c4ccc5c(c4)oc(=O)n5C)CC3)sc2c1,1.8%
7,N#Cc1ccc(COC(=O)Cn2nnc(-c3ccccc3)n2)cc1,7.6%
8,O=S(=O)(NCc1ccccn1)c1ccc(F)cc1,-4.1%
9,CN1C(=O)c2ccccc2C(C(=O)NCCCN2CCCC2)C1c1c[nH]c2ccccc12 (configuration not stated),-6.4%
10,CCOc1cc(C(=O)N2CCc3cc(OC)c(OC)cc3C2)ccc1OC(F)F,60.5% (active)
11,CC(=O)c1ccc(Oc2cc(C)nc(-n3nc(C)cc3C)n2)cc1,45.2% (active)
12,O=C(O)c1cscn1,-20.4%
13,O=S(=O)(NCc1ccccc1Cl)c1cnc[nH]1,-4.7%
14,COc1ccc(S(=O)(=O)N2CCOCC2)cc1C(=O)Nc1nc2ccccc2s1,-17.7%
15,CCOC(=O)C1CCN(Cc2coc3ccc(Cl)cc3c2=O)CC1,5%
16,CC(c1cccnc1)N(CCN(C)C)C(=O)Nc1ccc(Cl)c(Cl)c1 (configuration not stated),3.9%
17,O=C(CSc1nnc(Cn2cnc3ccccc32)o1)c1ccccc1,-8.1%
18,COc1ccccc1N1CCN(C(=O)CN(Cc2ccc(Cl)cc2)S(C)(=O)=O)CC1,17.7%
19,O=C(CCCn1c(SCC(=O)c2ccc(F)cc2)nc2ccccc2c1=O)NCc1ccco1,7.8%
20,COc1cc(OC)c(NC(=O)c2ccc(Br)o2)cc1Cl,5.1%
21,CCOC(=O)CSc1nnc(CNC(=O)c2ccco2)n1-c1ccc(F)cc1,5.9%

row,Compound,inhibition
1,CN=C1SC(C(=O)O)CC(=O)N1C (configuration not stated),3.6%
2,O=C(Nc1ccc(-c2nnc(-c3ccccc3)o2)cc1)C1CCCO1 (configuration not stated),9.7%
3,O=C(NCc1ccc2c(c1)OCO2)C1CCCN(S(=O)(=O)c2cccs2)C1 (configuration not stated),-2.9%
4,COc1ccccc1-n1cnc2cc(NS(=O)(=O)c3ccccc3)ccc21,26.7%
5,c1csc(CN2CCN(Cc3cccs3)C2c2cccs2)c1,78.7% (active)
6,CCOC(=O)c1ccc(N2C(=O)CC(N3CC(C)OC(C)C3)C2=O)cc1 (configuration not stated),14%
7,COc1ccc(-c2ccc(Nc3ccc(S(=O)(=O)N4CCCC4)cc3)nn2)cc1OC,-0.9%
8,Cc1ccc(-n2nc3c(c2NC(=O)c2ccc4c(c2)OCO4)CSC3)c(C)c1,9%
9,Cc1ccc(-n2c(Cc3cccs3)nnc2SCC(=O)OC(C)C)cc1,8.6%
10,COc1ccccc1C(=O)Oc1ccc(N2C(=O)CCC2=O)cc1,-3.5%
11,Cc1noc(C)c1S(=O)(=O)N(CC(=O)Nc1ccc2c(c1)OCCO2)c1ccc(C(C)C)cc1,2%
12,O=C(NC1=NCCS1)c1ccc(Cl)s1,10.2%
13,Cc1cc(C(=O)OCC(=O)c2c(N)n(C)c(=O)n(C)c2=O)c(C)o1,-7.9%
14,C/C(CC(O)(/C=N/O)c1ccccc1)=N\O (configuration not stated),7.7%
15,Cc1ccc(NC(=O)Cn2nc(C)c3ccccc3c2=O)c(C)c1,2.8%
16,Cc1ccc2c(C(=O)CN3CCCC3)c(C)[nH]c2c1,14.4%
17,CCCC(=O)Nc1ccc(Cl)c(NC(=O)c2ccc(Br)o2)c1,-5.8%
18,COCCNC(=O)Cn1cc2c(n1)CCCCC2,-1.6%
19,COc1ccc2[nH]c3c(=O)n(Cc4ccco4)cnc3c2c1,6%
20,Cc1ccc(Oc2ccc(N)cc2)cc1,11.4%
